# Measurements from PubChem BioAssay (NCATS).
# Results filed as inconclusive are left out. A call without a number means that no potency is given here. Calls of active or inactive are those of the source. Unless noted, calls come from the whole dose curve; as a rule, active = well fitted curve in the direction sought with a large enough effect; inconclusive = small, poorly fitted or top-dose-only effect, or another doubt; inactive = no such curve, though single readings can be large; an effect the other way counts as inactive or inconclusive.
# Assays:
# [1] = qHTS Assay for Identification of Small Molecule Agonists for Thrombopoietin (TPO) Signaling Pathway (AID 917)
# Outline: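 IL-3-dependent murine pro-B Ba/F3 cells, stably transfected with human TPO receptor and GpIIb-promoter luciferase, are incubated 24 hrs at 37 C with test compound and 26 pM TPO; luciferase signal is read after 10 min at room temperature.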
# [2] = molecular target: Muscarinic acetylcholine receptor M1 (Rattus norvegicus) (UniProt P08482); experiment: qHTS Assay for Antagonists of Acetylcholine Muscarinic M1 Receptor: Kinetic Measurement of Intracellular Calcium Response (AID 943);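 note: Fluo-4 calcium signal as peak divided by basal fluorescence over 4 min; series mostly up to about 35 µM; nearly all actives have a fitted effect of over 75% in size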
# Outline: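 Rat M1-CHO cells, 2000/well, overnight → Fluo-4 no-wash dye with probenecid, 1 h 37C → compound 10 min, room temp → basal read 6 s → carbachol EC80 (100 nM) → 4 min kinetic read; peak/basal.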
# [3] = molecular target: Pyruvate kinase (Leishmania mexicana) (UniProt Q27686); experiment: qHTS Validation Assay for Inhibitors of Leishmania Mexicana Pyruvate Kinase (AID 945)
# Outline: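 Luminescent ATP detection (PKLight) after a 1 h room-temperature reaction of 0.2 nM LmPYK E451W mutant with 0.5 mM PEP and 0.1 mM ADP at pH 7.2. Activity is normalized to DMSO-only control wells.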
# [4] = molecular target: Pyruvate kinase PKM (Homo sapiens) (UniProt P14618); experiment: qHTS Assay for Activators of Human Muscle Pyruvate Kinase (AID 954; active = well fitted curve in the direction sought with a large enough effect, not every such curve was filed as active)
# Outline: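 Luminescence from a luciferase ATP-detection/stop reagent reported PKM2 activity. Reactions contained 0.1 nM purified human enzyme, 0.5 mM PEP, 0.1 mM ADP and 7 mM MgCl2 at pH 7.2, run 1 h at RT.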
# [5] = Cell Viability - LYMP2-001 (AID 921);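 note: cells exposed to compound for 24 h at 37 °C; nearly all actives have a fitted effect of over 70% in size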; note: potency is the fitted concentration of half-maximal effect
# Outline: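 A lymphoblastoid cell line of human origin was treated with library compounds across a concentration series for 24 hours, and viable cell number was estimated from ATP-driven luciferase light output. Hill modeling gave AC50.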
# [6] = Confirmation and Secondary Assay for Modulators of Hemoglobin Beta Chain Splicing at IVS2 705 locus (AID 930);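 note: HeLa cells stably expressing the EGFP-705 splicing reporter; GFP fluorescence per well restored by corrected splicing of the IVS2-705 intron in EGFP; series mostly up to about 46 µM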
# Outline: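 Read-out: total peak GFP fluorescence per well (488 nm excitation, 500-520 nm emission) by laser-scanning cytometry. Cells: HeLa EGFP-705 splicing reporter, 2 days compound exposure in Optimem/2% FCS.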
# [7] = MultiTox-Fluor Cytotoxicity Assay - LYMP1-001 - Dead Cells (AID 946);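 note: cells exposed to compound for 16 h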; note: potency is the fitted concentration of half-maximal effect
# Outline: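 AC50 from Hill fit of concentration-response; data normalized to DMSO (basal) and 15 uM tetraoctylammonium bromide (100%). LYMP1-001 lymphoblastoid cells, 2500/well, 16 hr compound at 37 C; dead-cell protease fluorescence, Ex/Em 485/520.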
# [8] = MultiTox-Fluor Cytotoxicity Assay - LYMP1-001 - Live Cells (AID 947); note: potency is the fitted concentration of half-maximal effect
# [9] = Cell Viability - LYMP1-002 - Assay at 16 hr (AID 948); note: potency is the fitted concentration of half-maximal effect
# Outline: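 In this qHTS, lymphoblastoid LYMP1-002 cells (human) receive compounds for 16 hr at 37 C. Viability is taken from CellTiter-Glo ATP luminescence, and AC50 derives from standard Hill fits.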
# [10] = molecular target: Muscarinic acetylcholine receptor M1 (Rattus norvegicus) (UniProt P08482); experiment: qHTS Assay for Antagonists of Acetylcholine Muscarinic M1 Receptor: Measurement of IP-One Response (AID 944); note: nearly all actives have a fitted effect of over 75% in size
# Text: NIH Molecular Libraries Screening Centers Network [MLSCN]
# NIH Chemical Genomics Center [NCGC]
# Acetylcholine muscarinic M1 receptor is a G-protein coupled receptor (GPCR) coupling to the Gq G protein. It is mainly expressed in brain and functionally related to the learning and memory processes. The agonists of this receptor have the potential for the treatment of Alzheimer's disease and cognitive impairments associated with Schizophrenia.
# Upon an activation of the M1 receptor, phosholipase C (PLC) is activated to produce inositol 1,4,5-trisphosphate (IP3) and diacyl glycerol (DAG). […] For compound screen, the changes in intracellular free Ca2+ concentration can be measured by the fluorescence calcium dye such as Fura-2, Fluo-3 and Fluo-4 with a fluorescence kinetic plate reader. IP1 or total IPs including IP1, IP2 and IP3 are usually measured as an alternative method for assessing the function of Gq-coupled GPCRs. We have applied a time-resolved fluorescence based (TR-FRET) IP1 assay in which an IP1 specific antibody is used to detect the labeled IP1 tracer. […]
# The resuspended frozen cells were plated at 3 ul/well with 2000 cells in the black, tissue culture treated, clear bottom 1536-well plates. […] After 10 min incubation at the room temperature, the assay plates were measured in the HTRF detection mode in ViewLux plate reader (Ex=337 nm. Em(1)=620 and Em(2)=665 nm) […]
# Muscarinic acetylcholine receptor M1 (Rattus norvegicus), sequence (P08482 whole entry, looked up): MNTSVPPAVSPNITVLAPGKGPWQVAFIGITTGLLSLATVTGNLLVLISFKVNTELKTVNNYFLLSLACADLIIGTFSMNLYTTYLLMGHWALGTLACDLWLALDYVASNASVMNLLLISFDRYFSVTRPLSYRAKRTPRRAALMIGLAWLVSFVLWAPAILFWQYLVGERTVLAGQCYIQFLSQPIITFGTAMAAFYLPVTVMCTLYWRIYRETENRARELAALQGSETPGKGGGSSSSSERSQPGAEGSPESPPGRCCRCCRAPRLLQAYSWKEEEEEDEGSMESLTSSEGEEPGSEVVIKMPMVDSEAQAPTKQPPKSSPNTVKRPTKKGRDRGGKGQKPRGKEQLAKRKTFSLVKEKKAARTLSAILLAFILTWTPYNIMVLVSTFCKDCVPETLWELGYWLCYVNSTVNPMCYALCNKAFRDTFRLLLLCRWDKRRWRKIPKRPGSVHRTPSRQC
# Pyruvate kinase PKM (Homo sapiens), sequence (P14618 whole entry, looked up): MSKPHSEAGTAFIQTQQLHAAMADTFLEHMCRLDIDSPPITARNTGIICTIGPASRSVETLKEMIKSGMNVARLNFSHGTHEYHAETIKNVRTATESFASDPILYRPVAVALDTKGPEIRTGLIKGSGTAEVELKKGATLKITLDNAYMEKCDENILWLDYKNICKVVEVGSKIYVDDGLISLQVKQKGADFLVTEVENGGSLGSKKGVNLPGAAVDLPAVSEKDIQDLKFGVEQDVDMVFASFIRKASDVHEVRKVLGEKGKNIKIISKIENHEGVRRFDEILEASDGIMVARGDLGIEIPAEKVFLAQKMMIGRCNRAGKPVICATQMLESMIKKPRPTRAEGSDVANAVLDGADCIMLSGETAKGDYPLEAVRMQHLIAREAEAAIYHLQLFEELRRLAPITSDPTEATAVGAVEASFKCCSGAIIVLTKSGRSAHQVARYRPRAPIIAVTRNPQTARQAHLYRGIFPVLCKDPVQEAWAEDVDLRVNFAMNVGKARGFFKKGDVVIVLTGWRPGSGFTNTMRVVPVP
# Pyruvate kinase (Leishmania mexicana), sequence (Q27686 2-499 E452W): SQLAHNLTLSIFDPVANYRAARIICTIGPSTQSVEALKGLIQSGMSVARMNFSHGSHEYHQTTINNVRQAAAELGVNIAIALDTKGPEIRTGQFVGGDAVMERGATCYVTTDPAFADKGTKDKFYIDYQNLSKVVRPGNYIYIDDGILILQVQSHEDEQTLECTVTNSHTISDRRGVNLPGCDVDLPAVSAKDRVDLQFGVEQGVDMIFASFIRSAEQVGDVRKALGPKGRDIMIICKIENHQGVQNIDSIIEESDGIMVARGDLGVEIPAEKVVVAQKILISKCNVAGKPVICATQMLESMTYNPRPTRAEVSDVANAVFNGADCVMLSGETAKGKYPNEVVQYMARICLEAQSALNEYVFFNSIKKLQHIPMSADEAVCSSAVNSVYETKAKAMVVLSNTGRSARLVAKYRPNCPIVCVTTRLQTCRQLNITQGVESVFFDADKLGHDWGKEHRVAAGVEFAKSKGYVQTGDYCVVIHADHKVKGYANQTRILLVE
compound,measurement,setting,value
OCc1ccc(-c2nn(Cc3ccccc3)c3ccccc23)o1,outcome,[1],inactive
same,outcome,[2],inactive
same,outcome,[3],inactive
same,outcome,[4],inactive
COc1cc2ncnc(Nc3cccc(Cl)c3)c2cc1OC,outcome,[1],inactive
same,outcome,[3],inactive
same,outcome,[4],inactive
NNC(=O)c1ccncc1,Potency,[5],inactive
same,Potency,[6],inactive
same,Potency,[7],inactive
same,Potency,[8],inactive
same,Potency,[9],inactive
COc1c(N2CCNC(C)C2)c(F)cc2c(=O)c(C(=O)O)cn(C3CC3)c12 (stereo not drawn),Potency,[6],inactive
Cc1cccc(N(C)C(=S)Oc2ccc3ccccc3c2)c1,Potency,[6],inactive
Cc1ccnc2c1NC(=O)c1cccnc1N2C1CC1,Potency,[5],inactive
same,Potency,[7],inactive
same,Potency,[8],inactive
same,Potency,[9],inactive
CCCCCCNC(=O)n1cc(F)c(=O)[nH]c1=O,Potency,[6],inactive
CCn1cc(C(=O)O)c(=O)c2cc(F)c(N3CCNCC3)cc21,Potency,[6],inactive
CN(C)c1ccc(C(=C2C=CC(=[N+](C)C)C=C2)c2ccc(N(C)C)cc2)cc1,Potency,[5],1.26 µM (active)
same,Potency,[6],inactive
same,Potency,[7],12.6 µM (active)
same,Potency,[8],25.1 µM (active)
same,Potency,[9],6.31 µM (active)
CC1=NN(c2ccccc2)C(=O)C1,Potency,[5],inactive
same,Potency,[6],inactive
same,Potency,[7],inactive
same,Potency,[9],inactive
N[C@@H](Cc1ccc(O)c(O)c1)C(=O)O,outcome,[1],inactive
same,outcome,[10],inactive
same,outcome,[4],inactive
Cc1ncc([N+](=O)[O-])n1CCO,Potency,[5],inactive
same,Potency,[6],inactive
same,Potency,[7],inactive
same,Potency,[8],inactive
same,Potency,[9],inactive
C[C@]12C=CC(=O)C=C1CC[C@@H]1[C@@H]2C(=O)C[C@@]2(C)[C@H]1CC[C@]2(O)C(=O)CO,Potency,[5],inactive
same,Potency,[7],inactive
same,Potency,[8],inactive
same,Potency,[9],inactive
NS(=O)(=O)c1cc2c(cc1Cl)NC(C(Cl)Cl)NS2(=O)=O (stereo not drawn),Potency,[6],inactive
COC(=O)Nc1nc2ccc(S(=O)c3ccccc3)cc2[nH]1 (stereo not drawn),Potency,[6],inactive
Cc1noc(NS(=O)(=O)c2ccc(N)cc2)c1C,Potency,[5],inactive
same,Potency,[6],inactive
same,Potency,[7],inactive
same,Potency,[8],inactive
same,Potency,[9],inactive
Cc1cc(NS(=O)(=O)c2ccc(N)cc2)no1,Potency,[5],inactive
same,Potency,[6],inactive
same,Potency,[7],inactive
same,Potency,[8],inactive
same,Potency,[9],inactive
COc1ccc2cc3[n+](cc2c1OC)CCc1cc2c(cc1-3)OCO2,Potency,[5],39.8 µM (active)
same,Potency,[6],inactive
same,Potency,[7],inactive
same,Potency,[9],inactive
CC[C@H](C)C(=O)O[C@H]1C[C@@H](C)C=C2C=C[C@H](C)[C@H](CC[C@@H]3C[C@@H](O)CC(=O)O3)[C@H]21,Potency,[5],inactive
same,Potency,[7],inactive
same,Potency,[8],inactive
same,Potency,[9],inactive
O=C(N[C@H](CO)[C@H](O)c1ccc([N+](=O)[O-])cc1)C(Cl)Cl,Potency,[5],inactive
same,Potency,[7],inactive
same,Potency,[8],inactive
same,Potency,[9],inactive
CCc1cc(C(N)=S)ccn1,Potency,[5],inactive
same,Potency,[6],inactive
same,Potency,[7],inactive
same,Potency,[8],inactive
same,Potency,[9],inactive
Cc1nnc(NS(=O)(=O)c2ccc(N)cc2)s1,Potency,[5],inactive
same,Potency,[6],inactive
same,Potency,[7],inactive
same,Potency,[8],inactive
same,Potency,[9],inactive
S=P(N1CC1)(N1CC1)N1CC1,Potency,[6],inactive
CC(=O)[C@H]1CC[C@H]2[C@@H]3CCC4=CC(=O)CC[C@]4(C)[C@H]3CC[C@]12C,Potency,[5],inactive
same,Potency,[8],inactive
same,outcome,[4],inactive
NC(=O)c1cccc(N)c1,outcome,[1],inactive
same,outcome,[3],inactive
same,outcome,[4],inactive
NC(N)=NC(N)=NCCc1ccccc1,Potency,[5],inactive
same,Potency,[7],inactive
same,Potency,[8],inactive
same,Potency,[9],inactive
CC(=O)CC(c1ccccc1)c1c(O)c2ccccc2oc1=O (stereo not drawn),Potency,[6],inactive
CC1=CC(=O)c2ccccc2C1=O,Potency,[6],inactive
O=C(O)c1cc(=O)[nH]c(=O)[nH]1,Potency,[5],inactive
same,Potency,[7],inactive
same,Potency,[8],inactive
same,Potency,[9],inactive
Cc1cccc(Nc2ccncc2S(=O)(=O)NC(=O)NC(C)C)c1,Potency,[6],inactive
O=S(=O)(O)CCS,Potency,[6],inactive
Cc1ccc(S(=O)(=O)N[C@@H](Cc2ccccc2)C(=O)CCl)cc1,outcome,[2],inactive
same,outcome,[10],inactive
same,outcome,[3],inactive
same,outcome,[4],inactive
CC(C)(C)NC(=O)[C@H]1CC[C@H]2[C@@H]3CC[C@H]4NC(=O)C=C[C@]4(C)[C@H]3CC[C@]12C,outcome,[3],inactive
same,outcome,[4],inactive
N=C(N)c1ccc(OCCCCCOc2ccc(C(=N)N)cc2)cc1,Potency,[7],inactive
same,Potency,[8],inactive
same,Potency,[9],inactive
